High-throughput results as filed in PubChem BioAssay.
HT1080 IDH1KD tx – toxicity to HT-1080 IDH1 knockdown cells (counter line). hit rate 2% among 360,000. HT-1080 IDH1 knockdown viability, ATP luminescence, 48 h. AID 686971. Potency, µM (highest dose often 46.1 µM), inactives show at the top dose activity, negative = toxicity, actives largely listed as cytotoxic;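 also: potency is read from the fitted curve at half-maximal effect; 0% = DMSO wells and -100% = cell-free medium wells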
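CellTiter-Glo luminescence after 48 h compound exposure at 37 degrees C of IDH1-knockdown HT-1080 cells in 5% FBS RPMI. %Activity scaled between DMSO wells and cell-free media wells, with curves fitted and assigned curve classes.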
DT40 TDP1 no CPT – qHTS for Inhibitors of human tyrosyl-DNA phosphodiesterase 1 (TDP1): qHTS in cells in absence of CPT; DT40 Tdp1-/- hTDP1 cells, no CPT, ATP luminescence, 48 h; Potency, µM (doses to about 46.2 µM), inactives show top-dose activity change, negative = growth inhibition, most hits filed as inhibitors; hit rate 15% among 420,000; AID 686978, 2013; also: potency is read from the fitted curve at half-maximal effect; nearly all actives have a fitted effect of over 55% in size
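Chicken DT40 Tdp1-/- cells complemented with human TDP1, screened without camptothecin (DMSO vehicle only), 400 cells/well. Compounds pin-transferred, cells incubated at 37 °C for at least 48 hr. Growth read as ATP-dependent luminescence (CellTiter-Glo, 30 min at RT).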
DT40 TDP1 CPT – growth inhibition of DT40 Tdp1-/-;hTDP1 cells with camptothecin (screen for TDP1 inhibitors). Potency, µM (highest dose often 46.2 µM), without a hit: at the top dose activity change, negative = growth inhibition, hits mostly inhibitors. chicken DT40 Tdp1-/-;hTDP1 cells + 20 nM CPT, ATP luminescence, 48 h. AID 686979. hit rate 12% among 420,000; also: potency is read from the fitted curve at half-maximal effect; nearly all actives have a fitted effect of over 55% in size
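Chicken DT40 Tdp1-/- cells complemented with human TDP1, 400 cells/well, exposed to compounds plus 20 nM camptothecin for at least 48 h at 37 C; viability read as ATP content by CellTiter-Glo luminescence.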
IL-1B inflam inh – inhibitors of inflammasome signaling (IL-1 beta secretion) | AID 743279 | activity change, % at 57.5 µM | hit rate 4.7% among 360,000 | THP-1 LPS/ATP IL-1B secretion, AlphaLISA, 16 h; hits give low values; in the data active = activity change below about -50%; inconclusive = mostly about -30% to -49%
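Secreted IL-1B measured by AlphaLISA bead assay after 16 h compound exposure of THP-1 cells; compounds (final up to 57.5 uM) added 1 h before LPS (250 ng/mL) and ATP (1.25 mM) stimulation; lower signal means less secretion.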
HT1080-NT tox – kills 2HG-producing HT-1080-NT fibrosarcoma cells; HT-1080-NT fibrosarcoma viability, CellTiter-Glo ATP luminescence, 48 h; hit rate 1.6% among 360,000; Potency, µM (top dose mostly 46.1 µM), inactives show at the top dose activity, negative = less viability, usual class: cytotoxic;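 also: NT is the 2HG producing partner of a matched IDH1 knockdown line; potency is read from the fitted curve at half-maximal effect; 0% = DMSO-treated cells and -100% = media-only wells without cells; nearly all actives have a fitted effect of over 55% in size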
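Fibrosarcoma NT cells, 750 per well in 5% FBS RPMI, were exposed to compound for 48 hours. Viability: CellTiter-Glo luminescence.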
An asterisk follows results filed as active; [ ] = remark or other dose. The list is not random: actives were taken first. Their share in the collection is about 19%. Unless noted, calls follow the shape of the dose curve; as a rule, active = well fitted curve in the direction sought with a large enough effect; inconclusive = small, poorly fitted or top-dose-only effect, or another doubt; inactive = no such curve, though single readings can be large; an effect the other way counts as inactive or inconclusive. Unless noted, % is scaled to controls: 0 for no effect and ±100 for the full control effect.

`CN(c1ccccc1)S(=O)(=O)c1ccc(C(=O)Nc2cccc(S(=O)(=O)N3CCOCC3)c2)cc1` gave HT1080 IDH1KD tx -22%, DT40 TDP1 no CPT 7.3µM*, DT40 TDP1 CPT 7.3µM*, IL-1B inflam inh -12 and HT1080-NT tox -16%.
For C#CCn1cnc2c(cnn2-c2ccc(F)cc2)c1=O the results were DT40 TDP1 no CPT -17% and DT40 TDP1 CPT 1%.
Screening Cc1ccc(C)c(OCC(=O)Nc2ccncc2)c1 returned HT1080 IDH1KD tx inconclusive, DT40 TDP1 no CPT inconclusive, DT40 TDP1 CPT inconclusive, IL-1B inflam inh 0 and HT1080-NT tox 0%.
O=C(OCc1nnc(-c2ccccc2)o1)c1ccc(S(=O)(=O)NCc2ccco2)cc1 was read as HT1080 IDH1KD tx 0%, DT40 TDP1 no CPT 23µM*, DT40 TDP1 CPT inconclusive, IL-1B inflam inh 0 and HT1080-NT tox 13%.
CCn1ncc(C2=NOC(C(=O)NCc3ccc(OC)cc3)C2)c1C (centres undefined) was read as HT1080 IDH1KD tx inconclusive, DT40 TDP1 no CPT inconclusive, DT40 TDP1 CPT 16µM*, IL-1B inflam inh 31 and HT1080-NT tox inconclusive.
CCCCCN(C(=O)CCC(=O)OCC(=O)NCCc1ccccc1)c1c(N)n(CCCC)c(=O)[nH]c1=O was read as HT1080 IDH1KD tx 4%, DT40 TDP1 no CPT -23%, DT40 TDP1 CPT -22%, IL-1B inflam inh -17 and HT1080-NT tox -16%.
For Cc1ccc(N(C(=O)c2snc(C(N)=O)c2N)C(C(=O)NC2CCCC2)c2ccc(C)o2)cc1 (centres undefined) the results were HT1080 IDH1KD tx -20%, DT40 TDP1 no CPT inconclusive, DT40 TDP1 CPT inconclusive, IL-1B inflam inh -77* and HT1080-NT tox -22%.
CCN(CC)CCCNC(=O)C1c2ccccc2C(=O)N(C)C1c1ccc(OC)cc1 (centres undefined) was read as HT1080 IDH1KD tx inconclusive, DT40 TDP1 no CPT 2.3µM*, DT40 TDP1 CPT -8%, IL-1B inflam inh 0 and HT1080-NT tox -5%.
For CCOc1ccc(NC(=S)N2CCc3cc(OC)c(OC)cc3C2COc2ccc3c(C)cc(=O)oc3c2)cc1 (centres undefined) the results were HT1080 IDH1KD tx -1%, DT40 TDP1 no CPT 2%, DT40 TDP1 CPT -11%, IL-1B inflam inh -16 and HT1080-NT tox -7%.
Screening CCCSc1nnc(CNS(=O)(=O)c2ccc(C)cc2)n1C returned HT1080 IDH1KD tx 9%, DT40 TDP1 no CPT 8%, DT40 TDP1 CPT -12%, IL-1B inflam inh 27 and HT1080-NT tox 10%.
For Cc1ccc(CNC(=O)c2nnn(CC(=O)Nc3cc(C)ccc3C)c2N)cc1 the results were DT40 TDP1 no CPT 1% and DT40 TDP1 CPT 0%.
For Cc1ccc(Cn2c(C(C)Nc3nc(C)cs3)nc3cc(Cl)c(Cl)cc32)cc1 (centres undefined) the results were HT1080 IDH1KD tx 0%, DT40 TDP1 no CPT inconclusive, DT40 TDP1 CPT inconclusive, IL-1B inflam inh 16 and HT1080-NT tox -23%.
Screening C[C@@]12C(=O)NCC(=O)N1[C@@H]1c3cc(Br)ccc3OC[C@@H]1[C@@H]2c1ccccc1 returned HT1080 IDH1KD tx -7%, DT40 TDP1 no CPT -23%, DT40 TDP1 CPT 10%, IL-1B inflam inh 0 and HT1080-NT tox -21%.
For Fc1ccc(-c2csc(=Nc3cccc(C(F)(F)F)c3)n2Cc2ccc3c(c2)OCO3)cc1 the results were DT40 TDP1 no CPT 13µM* and DT40 TDP1 CPT 13µM*.
Cc1c(CN2CCOc3c(O)cc(-c4nc5ccccc5s4)cc3C2)cnn1C was read as DT40 TDP1 no CPT inconclusive and DT40 TDP1 CPT -4%[9.04 µM].
Screening O=C(O)c1cccc(Cn2c(Cl)c(/C=N/NC(=O)c3cc4ccccc4cc3O)sc2=O)c1 returned HT1080 IDH1KD tx -5%, DT40 TDP1 no CPT -4%, DT40 TDP1 CPT -4%, IL-1B inflam inh 66 and HT1080-NT tox -29%.
Screening Cc1nc(CCN2C(=O)c3ccccc3C2=O)n[nH]1 returned HT1080 IDH1KD tx 5%, DT40 TDP1 no CPT 23µM*, DT40 TDP1 CPT inconclusive, IL-1B inflam inh -4 and HT1080-NT tox 9%.
`CC[C@]12C(=O)N(C)C[C@H]([C@@H]3C(=O)N(C)C(=O)[C@@H]31)N2C(=O)c1ccc(F)cc1` gave HT1080 IDH1KD tx 5%, DT40 TDP1 no CPT 1%, DT40 TDP1 CPT 2%, IL-1B inflam inh 34 and HT1080-NT tox 9%.
For COc1cccc(C(=O)NCC(=O)NCc2cc(=O)n(C)c(=O)n2C)c1 the results were HT1080 IDH1KD tx 13%, DT40 TDP1 no CPT -8%, DT40 TDP1 CPT -3%, IL-1B inflam inh 12 and HT1080-NT tox 13%.
COCCCNC(=O)C1CCC(CNS(=O)(=O)c2ccc3c(c2)CC(C)N3C(=O)C2CC2)CC1 (centres undefined) was read as HT1080 IDH1KD tx -1%, DT40 TDP1 no CPT 3%, DT40 TDP1 CPT -28%, IL-1B inflam inh -17 and HT1080-NT tox 3%.
Cc1cc(C)cc(-n2c(SCC(=O)Nc3ccc4c(c3)OCCO4)nc3c([nH]c4ccccc43)c2=O)c1 was read as DT40 TDP1 no CPT -5% and DT40 TDP1 CPT 9%.
COc1nnc(-c2ccc(N3CCCCC3)c(NC(C)=O)c2)c2ccccc12 was read as HT1080 IDH1KD tx 5%, DT40 TDP1 no CPT 18µM*, DT40 TDP1 CPT inconclusive, IL-1B inflam inh inconclusive and HT1080-NT tox 3%.
Screening CCOc1ccc(NC(=O)c2ccc(NC(=O)c3cn4c5c(c(N6CCN(C)CC6)c(F)cc5c3=O)OCC4C)cc2)cc1 (centres undefined) returned HT1080 IDH1KD tx 9%, DT40 TDP1 no CPT 4.6µM*, DT40 TDP1 CPT 5.2µM*, IL-1B inflam inh -12 and HT1080-NT tox -9%.
`COc1cc(/C=N/NC(=O)c2c(C)nnn2-c2nonc2N)ccc1O` gave HT1080 IDH1KD tx -24%, DT40 TDP1 no CPT -9%, DT40 TDP1 CPT 4%, IL-1B inflam inh -1 and HT1080-NT tox inconclusive.
Screening Cc1ccc(OCCNS(=O)(=O)c2ccc(N3CCCC3=O)cc2)cc1C returned HT1080 IDH1KD tx -2%, DT40 TDP1 no CPT 6.5µM*, DT40 TDP1 CPT 6.5µM*, IL-1B inflam inh 13 and HT1080-NT tox inconclusive.
`Cc1c(C(=O)OC(C)C)sc(NC(=O)C2c3ccccc3Oc3ccccc32)c1C(=O)OC(C)C` gave DT40 TDP1 no CPT 23µM* and DT40 TDP1 CPT 23µM*.
`Cc1ccc(SCCC(=O)Nc2ccc(OCc3ccccc3)cc2)cc1` gave HT1080 IDH1KD tx -4%, DT40 TDP1 no CPT -22%, DT40 TDP1 CPT -19%, IL-1B inflam inh -15 and HT1080-NT tox -4%.
For c1ccc(Oc2cccc(Oc3ccccc3)n2)cc1 the results were HT1080 IDH1KD tx 8%, DT40 TDP1 no CPT -1%, DT40 TDP1 CPT 10%, IL-1B inflam inh 20 and HT1080-NT tox 12%.
